Data on 94 compounds can be found in PubChem BioAssay AID485317 (Broad Institute, 2010).

Hit rate of the full screen: of about 290,000 compounds, about 11,000 (3.8%) were called active.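 Rule for the calls: active = mean replicate inhibition above about 79%, with every replicate also reaching it (limit read from the data); inconclusive = only one of the two criteria met; inactive = mean below limit and not every replicate reaching it.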 The sample as a whole holds a higher share of actives than the screen did.

Sequence of FAD-linked sulfhydryl oxidase ALR (Homo sapiens) (P55789 whole entry, looked up): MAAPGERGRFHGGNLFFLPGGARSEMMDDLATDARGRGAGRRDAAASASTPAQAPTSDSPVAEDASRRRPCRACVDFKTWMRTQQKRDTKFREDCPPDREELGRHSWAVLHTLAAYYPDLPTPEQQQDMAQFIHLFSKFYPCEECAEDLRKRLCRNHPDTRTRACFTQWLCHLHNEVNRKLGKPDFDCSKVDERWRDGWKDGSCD

The test concerns the target FAD-linked sulfhydryl oxidase ALR (Homo sapiens) (UniProt P55789). Nature of the test: inhibitors of human ALR sulfhydryl oxidase, primary screen, biochemical, H2O2 detection, HRP-luminol luminescence, single point (AID 485317). The settings on record: purified ALR, DTT oxidation, active compounds read high, concentration not given here.
For `Cc1cc(SCC(=O)c2ccccc2)nc(SCC(=O)c2ccccc2)n1`, the inhibition is 1.19% (inactive). Take `O=C(CN1CCN(c2ccc(Cl)cc2)CC1)N1CCCC1`: the inhibition is 97.8% (active). Consider `Cc1nn(-c2ccccn2)c2c1C(c1ccncc1)C1=C(CC(C)(C)CC1=O)N2` (centres undefined), for which the inhibition is 16% (inactive).

As for `CC1(C)CC(=O)C=C(c2ccc(Cl)c(C(F)(F)F)c2)C1`, the inhibition was 3.75% (inactive). Turning to `CCc1noc(C)c1C(=O)Oc1ccc(N(C)S(=O)(=O)c2ccc(C)c(C)c2)cc1`, the inhibition is 22.1% (inactive). On to `COc1cc(C(=S)NCc2ccccc2)cc(Br)c1O`, for which the inhibition is 88.4% (active).

Turning to `O=C(NCc1ccco1)c1ccc([N+](=O)[O-])cc1Cl`, the inhibition is -19% (inactive). Turning to `O=C1CCCC(O)=C1N=Nc1ccc2ncsc2c1`, the inhibition is 97.4% (active). The figure for `Cc1cccc(C(=O)Nc2ccc3c(c2)C(=O)N(CC(C)C)C3=O)c1` is -20.8% (inactive); for `COc1cc2c(cc1OC)C(C(=O)Nc1cc(C)c(OC)c(C)c1)CC(=O)N2` (centres undefined) it is -6.22% (inactive); for `CC(C)(C)Nc1c(N)c(=O)oc2ccccc12` it is 72.1% (inactive). For `COc1ccc(-c2nn(-c3ccccc3)cc2/C=C2/SC(=S)N(CCCC(=O)O)C2=O)c(C)c1`, the inhibition was 3% (inactive).

For `O=C(N/N=C\c1ccc(Br)cc1)c1ccc(Cn2cccn2)o1`, the inhibition was 0.182% (inactive). The figure for `Cc1ccc(S(=O)(=O)NCCC(=O)OCC(=O)N(C)c2ccccc2)cc1` is -0.745% (inactive). In the case of `CS(=O)(=O)c1ccc(C(=O)OCC(=O)NNC(=O)COc2ccc(Cl)cc2)cc1` it was -1.94% (inactive). In the case of `CC1CCN(C2=NC(=O)/C(=C/c3ccc(O)cc3)S2)CC1`, the inhibition was 98.6% (active). The figure for `Cc1ccc(-c2c3c(=O)n(C)c(=O)n(C)c3cn2-c2ccccc2O)cc1` is -5.8% (inactive); for `CC(CCc1ccccc1)NC(=O)c1ccc(Br)o1` (centres undefined) it is -19.9% (inactive). In the case of `CC1CCN(C(=O)CCNC(=O)c2ccccc2)CC1`, the inhibition is 0.139% (inactive).

Turning to `O=C(COC(=O)/C=C/c1nc2ccccc2s1)Nc1ccccc1Oc1ccccc1`, the inhibition is 28.6% (inactive). Consider `Cc1ccsc1C(=O)NC1CCCCC1C` (centres undefined), for which the inhibition is -1.25% (inactive). Consider `O=C1Nc2ccccc2C12Nc1ccccc1S2` (centres undefined), for which the inhibition was 98.7% (active). Consider `C/C(N)=C(/C#N)C(=O)COC(=O)CNS(=O)(=O)c1ccc(C)cc1`, for which the inhibition was -12.8% (inactive). As to `O=C1c2ccccc2NC(c2ccc(-c3cccc(Cl)c3)o2)N1O` (centres undefined), the inhibition was 95.9% (active).

Take `Cc1cc(C(=O)OCC(=O)N2C(C)CCCC2C)c2ccccc2n1` (centres undefined): the inhibition is -5.22% (inactive).

For the compound `COc1ccccc1OCc1nc2ccccc2s1`, the inhibition was 2.66% (inactive).

In the case of `COc1cccc2sc(Nc3nc(C)c(C(C)=O)s3)nc12`, the inhibition was 32.7% (inactive). In the case of `CCOc1ccc(NC(=O)COc2ccc(C(=O)N3CCC(C(N)=O)CC3)cc2OC)cc1` it was -0.853% (inactive); in that of `CCCS(=O)(=O)Nc1ccc(-c2cn3c(n2)SCC3)cc1`, 4.68% (inactive); in that of `O=C(c1cc(-c2ccc(F)cc2)on1)N1CCN(c2ccc(F)cc2)CC1`, 1.89% (inactive). The figure for `COC(=O)CNS(=O)(=O)c1ccc(Cc2ccc(S(=O)(=O)NCC(=O)OC)cc2)cc1` is 99.2% (active). Turning to `CCCSc1ccc([C@H]2N[C@@](Cc3ccccc3)(C(=O)OC)[C@H]3C(=O)N(C)C(=O)[C@@H]23)cc1`, the inhibition was 4.44% (inactive). For the compound `CCOC(=O)c1c(NC(=O)CCC(=O)NCc2ccco2)sc2c1CCCC2`, the inhibition is 3.61% (inactive). The figure for `COc1cc2ccccc2cc1C(=O)Nc1ccc(N2CCOCC2)cc1` is -0.59% (inactive); for `Cc1cc(NC(=O)OC(C)C)ccc1-c1ccc(NC(=O)OC(C)C)cc1C` it is 91.5% (active); for `COC(=O)[C@]1(CC(C)C)N[C@H](c2ccc(SC3CCCCC3)cc2)[C@@H]2C(=O)N(C)C(=O)[C@@H]21` it is -4.22% (inactive).

Turning to `COc1ccc(CC(=O)OC(C)C(=O)Nc2ccc(S(N)(=O)=O)cc2)cc1` (centres undefined), the inhibition is -3.25% (inactive). The figure for `O=C1N[C@H](Cc2c[nH]c3ccccc23)COC(=O)[C@H](Cc2ccc(F)cc2)C/C=C\C[C@H]1CC(=O)N(CCO)Cc1ccccc1` is -0.125% (inactive). Regarding `COc1ccccc1C(=O)NCCC(=O)N(C)Cc1cccnc1`, the inhibition was -1.19% (inactive). On to `O=C(CCSc1ccccc1)N1CCN(c2ccccc2F)CC1`, for which the inhibition was -13.1% (inactive). As for `Cc1ccc2nc(-c3cccc(Br)c3)cc(C(=O)Nn3cnnc3)c2c1`, the inhibition is 1.88% (inactive). As for `C[C@H](CO)N1C[C@H](C)[C@@H](CN(C)S(=O)(=O)c2ccc(F)cc2)Oc2ccc(NC(=O)CCC(F)(F)F)cc2C1=O`, the inhibition is -3.84% (inactive).

`CC(OC(=O)CCC(=O)c1ccccc1)C(=O)Nc1ccc(F)cc1` (centres undefined): the inhibition is -4.58% (inactive). The figure for `COc1ccc(CNc2nc3c(c(=O)[nH]c(=O)n3C)n2Cc2ccccc2)cc1` is -2.89% (inactive).

As to `Cn1c(=O)[nH]c(=O)c2c1[nH]c(=S)n2Cc1ccccc1`, the inhibition was 86.9% (active). For the compound `COc1ccc(NC(=O)CSc2nc(SC)ns2)c(OC)c1`, the inhibition is 84.5% (active).

As for `CC(C)C[C@@H](N)c1nnc(SCC(=O)c2ccc(Cl)cc2)o1`, the inhibition is 98.5% (active). In the case of `COc1ccc(C(CNC(=O)c2ccc(NS(=O)(=O)c3ccc(F)c(C)c3)cc2)N(C)C)cc1` (centres undefined) it was -5.64% (inactive); in that of `COC(=O)c1c(NC(=O)CCCC(=O)O)sc2c1CCCCC2`, -5.42% (inactive); in that of `COc1ccccc1CN1CC(C(=O)NCCc2cn[nH]c2)CCC1=O` (centres undefined), -0.59% (inactive). In the case of `CC(=O)c1ccc(NC(=O)CSC(=S)N2CCCC2)cc1`, the inhibition is 92.8% (active). The figure for `Cc1ccc(S(=O)(=O)CC(=O)Nc2nnc(C)s2)cc1` is -1.7% (inactive); for `CN(CC(=O)NNC(=O)CNC(=O)c1ccccc1Cl)S(=O)(=O)c1ccc(Cl)cc1` it is -3.96% (inactive). Turning to `CC(C)c1ccc(/C=C/C(=O)NCCCN2CCOCC2)cc1`, the inhibition is 3.5% (inactive). For `COc1ccc(C(=O)NNC(=S)NC(=O)c2ccccc2)cc1`, the inhibition was 34.7% (inactive). As for `Cc1ccc(NC(=O)CS(=O)CC(=O)N(c2ccccc2)C(C)C(=O)NC2CCCC2)cc1` (centres undefined), the inhibition was -4.87% (inactive).

As for `CCCCN(C(=O)c1ccc2ccccc2c1)c1c(N)n(CCCC)c(=O)[nH]c1=O`, the inhibition is -4.16% (inactive). In the case of `COc1ccc(Nc2ncnc3sc(C)cc23)cc1`, the inhibition is 7.07% (inactive). Take `Cc1ccc(-c2nn(-c3cccc(F)c3)cc2CNCCc2ccncc2)o1`: the inhibition was -14.7% (inactive). For the compound `Oc1ccc(/C=N/N(Cc2ccccc2)c2ccccc2)cc1`, the inhibition is 99.2% (active). Consider `Cc1ccc(F)cc1S(=O)(=O)Nc1cccc(C(=O)N2CCCC(C(N)=O)C2)c1` (centres undefined), for which the inhibition is -5.56% (inactive).

Consider `COc1cc(SC)ccc1C(=O)NNC(=O)C1COc2ccccc2O1` (centres undefined), for which the inhibition was 0.292% (inactive).

As to `CC(C)Oc1ccc(S(=O)(=O)N2CCOCC2)cc1NC(=O)C1CCCC1`, the inhibition is 0.587% (inactive). On to `Cc1cc(C(=O)CSc2nc(N)cc(=O)[nH]2)c(C)n1CCc1ccc(Cl)cc1`, for which the inhibition was 3.32% (inactive). As for `CCN(CC)c1ccc(/C=N/Nc2nc(C)cc(=O)[nH]2)cc1`, the inhibition was 99.1% (active). The figure for `CC1(C)CC(=O)C=C(c2cccc3c2Oc2ccccc2S3)C1` is -3.51% (inactive); for `CC(Sc1nncn1C)C(=O)NCCC1=CCCCC1` (centres undefined) it is -2.34% (inactive); for `CCOc1ccc(Br)cc1CSC(=N)N` it is 98.3% (active).

Turning to `C/C(=N\NC(=O)c1cccnc1)c1ccc(-c2ccccc2)cc1`, the inhibition was -25.7% (inactive). As to `CCC[C@H]1CCCC/C=C\CCCC(=O)OCCN1C(=O)OC(C)(C)C`, the inhibition is -2.32% (inactive). As for `CCC(C)Cn1c(O)cc2nn(-c3nc4ccccc4s3)c(=O)c-2c1C` (centres undefined), the inhibition is 98.9% (active). With `COc1cccc(NC(=O)CC(c2ccc(OC(C)C)cc2)c2ccccc2OC)c1` (centres undefined), the inhibition was 1.22% (inactive). With `CCOC(=O)Cc1csc(NC(=O)CSc2nnc(-c3cccnc3)n2Cc2ccco2)n1`, the inhibition was -5.11% (inactive). With `Cc1cc(C(=O)CC#N)c(C)n1CC(F)(F)F`, the inhibition was 94.8% (active). On to `Cc1cc(NC(=O)CSc2nc(=O)cc(N)n2-c2ccc(F)cc2)no1`, for which the inhibition was -1.5% (inactive). The figure for `O=C(NCC1CCCO1)c1cc(-c2ccccc2)nc2ccccc12` (centres undefined) is -3.93% (inactive); for `CCCn1c(C2CCCN2c2nc(-c3ccc(OC)cc3)cs2)nc2ccccc21` (centres undefined) it is -0.584% (inactive).

Turning to `COCC(=O)Nc1c(I)c(C(=O)NCC(O)CO)c(I)c(C(=O)N(C)CC(O)CO)c1I` (centres undefined), the inhibition was -12.2% (inactive). Turning to `O=C(NCC(c1ccco1)N1CCc2ccccc21)c1cccc(F)c1` (centres undefined), the inhibition was 95.5% (active). In the case of `Cc1cccc(NC(=O)CN2C(=O)CNC2=O)c1` it was -1.19% (inactive); in that of `Cc1nc2ccccc2n1CC(=O)N/N=C/c1cccnc1`, -8.97% (inactive); in that of `CN(C)C(=O)CSc1n[nH]c(-c2ccco2)n1`, -5.75% (inactive). Regarding `COc1cc(OC)cc(C(=O)NCC(=O)OCC(=O)NC(C)CCc2ccccc2)c1` (centres undefined), the inhibition was -4.51% (inactive). As for `O=C(CSc1nnc(-c2cccs2)n1Cc1ccco1)c1ccc2c(c1)OCO2`, the inhibition is 0.1% (inactive). In the case of `Cc1ccc(-c2nn(-c3ccccc3)cc2CN(Cc2ccccc2)C(=O)CCC(=O)O)o1`, the inhibition is 97.6% (active). For the compound `O=S(=O)(Nc1ccc2nc(-c3ccco3)[nH]c2c1)c1ccccc1`, the inhibition was 88.8% (active). Consider `CC[C@@]12C(=O)N(c3ccccc3)C(=O)N1[C@H](c1ccc(Br)cc1)[C@@H]1C(=O)N(C(C)(C)C)C(=O)[C@@H]12`, for which the inhibition was -9.54% (inactive).

On to `O=C(CCNC(=O)c1ccccc1)NN=Cc1ccc(Br)o1`, for which the inhibition was -2.22% (inactive). With `Cc1ccc(S(=O)(=O)NCCC(=O)NCc2ccc(Cl)cc2)cc1C`, the inhibition is -3.37% (inactive). In the case of `Clc1ccccc1CSc1nnc(-c2ccco2)c(-c2ccco2)n1`, the inhibition is 100% (active). In the case of `COc1ccc(C(=O)N(Cc2ccccc2)c2ccc(C)cc2)cc1S(=O)(=O)N1CCOCC1` it was 18.8% (inactive); in that of `COc1cccc(N2CCN(c3ccc4nnc(CCC(=O)N5CCN(C)CC5)n4n3)CC2)c1`, 98.2% (active). As for `Cc1ccc(C(=O)NC2CCCC(C)C2C)cc1S(=O)(=O)N1CCCCC1` (centres undefined), the inhibition was -6.06% (inactive). Consider `CCCCNC(=O)Cn1nc(C)c(S(=O)(=O)N2CCOCC2)c1C`, for which the inhibition was 3.23% (inactive).

The term inhibition denotes the change of the read-out against control, counted positive when it falls.
